# Reference: paper PMC5540273 (PLoS ONE, 2017)
# Assays:
# Details in all cases: concentration: 1 μM, replicates: in singlicate; n = 1
# PFTAIRE2 = test system: PFTAIRE2
# PFTK1 = test system: T1, PFTK1
# T1 construct: gene CDK14
# PHKG1 = test system: PHKG1
# PHKG2 = test system: PHKG2
# PIK3C2B = test system: PIK3C2B
# PIK3C2G = test system: PIK3C2G
# PIK3CA = test system: PIK3CA
# PIK3CB = test system: PIK3CB
# PIK3CD = test system: PIK3CD
# PIK3CG = test system: PIK3CG
# PIK4CB = test system: T2, PIK4CB
# T2 construct: gene PI4KB
# PIKFYVE = test system: PIKFYVE
# PIM1 = test system: PIM1
# PIM2 = test system: PIM2
# PIM3 = test system: PIM3
# PIP5K1A = test system: PIP5K1A
# PIP5K1C = test system: PIP5K1C
# PIP5K2B = test system: PIP5K2B
# PIP5K2C = test system: T3, PIP5K2C
# T3 construct: gene PIP4K2C
# PKAC-alpha = test system: T4, PKAC-alpha
# T4 construct: gene PRKACA
# 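Note: KINOMEscan kinase panel screen.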
SMILES,%Inh (PFTAIRE2),%Inh (PFTK1),%Inh (PHKG1),%Inh (PHKG2),%Inh (PIK3C2B),%Inh (PIK3C2G),%Inh (PIK3CA),%Inh (PIK3CB),%Inh (PIK3CD),%Inh (PIK3CG),%Inh (PIK4CB),%Inh (PIKFYVE),%Inh (PIM1),%Inh (PIM2),%Inh (PIM3),%Inh (PIP5K1A),%Inh (PIP5K1C),%Inh (PIP5K2B),%Inh (PIP5K2C),%Inh (PKAC-alpha)
CNc1nc(-c2ccc3c(N)n[nH]c3c2)cc(N2C[C@@H](C(=O)Nc3ccccc3)CC[C@H]2C)n1 [GSK2298859],3%,17%,0%,15%,0%,0%,0%,0%,0%,0%,0%,0%,0%,0%,0%,0%,50%,0%,3%,57%
O=C1NC(=O)C(c2ccc(Cl)cc2)=C1Nc1cccc(Cl)c1 [SB-317651],0%,1%,0%,0%,13%,0%,9%,96.7%,0%,38%,8%,12%,0%,0%,2%,0%,28%,0%,20%,3%
COC(=O)c1cccc(NC(=O)NC2CCN(c3ccnc(Nc4ccc(F)cc4)n3)C2)c1 (stereo not drawn) [GSK1379725],5%,16%,0%,0%,0%,0%,0%,0%,0%,0%,6%,0%,30%,0%,0%,0%,14%,9%,0%,0%
O=c1cc(N2CCOCC2)nc2n(Cc3cccc(Cl)c3Cl)c3ccccc3n12 [GSK2299009],29%,19%,7%,3%,0%,0%,7%,97.5%,3%,1%,0%,0%,0%,0%,0%,0%,17%,0%,0%,0%
O=C(Nc1n[nH]c2cc(-c3ccsc3)ccc12)C1CC1 [SB-732932],13%,5%,21%,0%,14%,0%,3%,8%,0%,6%,27%,0%,18%,0%,11%,61%,3%,52%,3%,0%
Nc1nccc(-c2c(-c3ccc(F)cc3)ncn2C2CCN(Cc3ccccc3)CC2)n1 [SB-219980],5%,0%,1%,0%,17%,52%,0%,4%,35%,7%,25%,6%,0%,0%,0%,0%,15%,0%,82%,2%
COc1cc2ncnc(Nc3cccc(Br)c3)c2cc1OC.Cl [GI230329],14%,16%,15%,0%,8%,0%,0%,2%,0%,0%,0%,32%,21%,0%,14%,0%,79%,14%,52%,0%
FC(F)(F)c1ccccc1-c1cc(-c2c[nH]nc2-c2ccccn2)ccn1 [GW679396],10%,14%,3%,4%,0%,0%,0%,18%,0%,3%,0%,0%,0%,0%,0%,5%,32%,15%,0%,0%
CNCc1ccc2nc(NC(=O)c3ccc(C(C)(C)C)cc3)cn2c1,6%,0%,5%,0%,91.5%,0%,89%,16%,22%,40%,19%,0%,0%,9%,23%,0%,17%,11%,30%,0%
CSc1ccc(-c2nc3n(c2-c2ccncc2)CCC3)cc1 [SKF-105561],1%,2%,5%,0%,19%,21%,0%,0%,0%,23%,24%,11%,0%,0%,1%,37%,0%,21%,0%,5%
O=C1NC(=O)C(c2ccc(Cl)cc2)=C1Nc1ccc(O)cc1 [SB-340867],13%,0%,0%,0%,0%,0%,0%,0%,0%,17%,13%,9%,0%,3%,0%,0%,40%,0%,0%,0%
Cc1ccc(-c2nc(Nc3ccncc3)c3ccccc3n2)s1 [GSK189015],22%,28%,9%,0%,0%,0%,0%,0%,0%,0%,5%,63%,17%,0%,12%,0%,22%,14%,1%,21%
O=C(Nc1n[nH]c2nc(-c3cccs3)c(Br)cc12)C1CCCC1 [SB-743341],9%,20%,2%,12%,0%,5%,5%,61%,0%,0%,33%,9%,0%,0%,0%,0%,23%,3%,0%,0%
CS(=O)(=O)CCNCc1nc(-c2ccc3ncnc(Nc4ccc(OCc5ccccc5)c(Cl)c4)c3c2)cs1.Cl [GW582764],7%,3%,0%,0%,0%,0%,0%,0%,0%,0%,0%,25%,14%,0%,0%,47%,52%,10%,56%,0%
COc1ccc(CSc2nnc(-c3ccc4c(c3)CCO4)o2)cc1,0%,0%,0%,25%,0%,0%,0%,0%,0%,0%,0%,0%,0%,0%,0%,11%,23%,9%,14%,0%
Cc1c(Cn2c(C)c(C)n3c(=O)cc(N4CCOCC4)nc23)cccc1C(F)(F)F [GSK2328680],8%,10%,0%,0%,4%,0%,20%,99.1%,80%,4%,0%,0%,1%,0%,0%,9%,44%,20%,7%,0%
Cc1nccc(-c2c(-c3ccc(F)cc3)ncn2CCCN2CCOCC2)n1.Cl [SB-282975],24%,2%,33%,89%,0%,22%,0%,20%,49%,0%,42%,0%,0%,13%,0%,0%,22%,0%,18%,24%
COc1ccc(Nc2nccc(N3CCC(NC(=O)C(C)c4ccc(Cl)cc4)C3)n2)cc1 (stereo not drawn) [GSK1379735],0%,28%,4%,0%,0%,0%,0%,0%,0%,0%,0%,0%,0%,0%,35%,8%,52%,18%,25%,0%
COc1nccc(-c2c(-c3ccc(F)cc3)ncn2CCCN2CCOCC2)n1 [SB-282852],0%,0%,13%,0%,8%,8%,0%,0%,0%,37%,49%,37%,7%,0%,0%,12%,4%,0%,8%,0%
COc1ccc(Nc2nccc(N3CCC(NC(=O)c4cc5ccccc5s4)C3)n2)cc1 (stereo not drawn) [GSK1379738],16%,4%,0%,0%,0%,0%,0%,0%,0%,0%,19%,0%,25%,0%,21%,0%,40%,13%,47%,0%
COc1ccc(-c2coc3ccc(-c4nnc(C)o4)cc23)cc1,0%,9%,0%,20%,0%,21%,0%,0%,0%,12%,0%,0%,10%,21%,15%,13%,14%,9%,10%,3%
